# According to the supplement of paper PMC10849652:
# About 8,800 targets were measured; listed, in parts, are those with a hit and a random draw of the rest. About 0.5% of all pairs of compound and target were hits. A number with no mark means an inactive call.
# Key:
# Experiment in all cases: log2 fold change, soluble protein after heating vs DMSO (PISA); higher = thermal stabilisation; K562 lysate, 10 uM; active = over 0.2 and 3.5 SD of the protein, either way, in both replicates (recomputed)
# [1] = compound: CCCS(=O)(=O)Nc1ccc(F)c(C(=O)c2c[nH]c3ncc(-c4ccc(Cl)cc4)cc23)c1F [vemurafenib]
# Method in brief: (§1)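 A 30 min treatment with 10 μM compound was applied to crude K562 extract at 1 mg/mL protein in PBS pH 7.4 with 1 mM MgCl2. Heating for 3 min spanned 48°C-58°C, after which aliquots were pooled, adjusted to 0.5% NP-40 at 4°C and spun at 21,000xg for 90 min. TMTpro 16plex LC-MS/MS of the supernatant, with channel sums equalised, gave values recorded as log-two fold change in thermal stability against solvent controls, from duplicates.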
# [2] = compound: CCCS(=O)(=O)Nc1ccc(F)c(C(=O)c2c[nH]c3ncc(Cl)cc23)c1F
# Method in brief: as §1
# [3] = compound: CCN(CCCOc1ccc2c(Nc3cc(CC(=O)Nc4cccc(F)c4)[nH]n3)ncnc2c1)CCOP(=O)(O)O [barasertib]
# Method in brief: as §1
# [4] = compound: CC[C@@H]1C(=O)N(C)c2cnc(Nc3ccc(C(=O)NC4CCN(C)CC4)cc3OC)nc2N1C1CCCC1
# Method in brief: as §1
# [5] = compound: CC[C@@H]1C(=O)N(C)c2cnc(Nc3ccc(C(=O)N[C@H]4CC[C@H](N5CCN(CC6CC6)CC5)CC4)cc3OC)nc2N1C(C)C [volasertib]
# Method in brief: as §1
# [6] = compound: CCn1c(C(=O)N(C2CC2)C2CC2)cc2c3c(ncn3C)c(Nc3cc(C)n(C)n3)nc21
# Method in brief: as §1
# [7] = compound: CCn1cc(-c2ccnc3[nH]c(-c4cccc(CN(C)C)c4)cc23)c(-c2ccc(NC(=O)N(C)C)cc2)n1
# Method in brief: as §1
# [8] = compound: CN1CCC(CNc2ccc3ncc(-c4cccc(OC(F)(F)F)c4)n3n2)CC1
# Method in brief: as §1
# [9] = compound: CN1CCN(CCOc2cc(OC3CCOCC3)c3c(Nc4c(Cl)ccc5c4OCO5)ncnc3c2)CC1 [saracatinib]
# Method in brief: as §1
# [10] = compound: CN1CCN(c2nc(C3=C(c4c[nH]c5ccccc45)C(=O)NC3=O)c3ccccc3n2)CC1 [sotrastaurin]
# Method in brief: as §1
# [11] = compound: CN1CC[C@H](c2c(O)cc(O)c3c(=O)cc(-c4ccccc4Cl)oc23)[C@H](O)C1 [alvocidib]
# Method in brief: as §1
# [12] = compound: CN1CCc2c(c3ccccc3n2Cc2ccc(C(=O)NO)cc2)C1 [Tubastatin A]
# Method in brief: as §1
# [13] = compound: CNC(=O)C1=CC=CC=C1NC2=NC(=NC=C2Cl)NC3=C(C=C(C=C3)N4CCOCC4)OC
# Method in brief: as §1
# [14] = compound: CNC(=O)c1ccc(Nc2ncc(C(F)(F)F)c(NCc3nccnc3N(C)S(C)(=O)=O)n2)cc1 [defactinib]
# Method in brief: as §1
# [15] = compound: CNc1nc(-c2ccc3c(N)n[nH]c3c2)cc(N2C[C@@H](C(=O)NC3CCCCC3)CC[C@H]2C)n1
# Method in brief: as §1
# [16] = compound: COC(=O)N[C@@H](C)CNc1nccc(-c2cn(C(C)C)nc2-c2cc(Cl)cc(NS(C)(=O)=O)c2F)n1 [encorafenib]
# Method in brief: as §1
# [17] = compound: COC(=O)[C@H](CCSC)NC(=O)C1=C(C=C(C=C1)NC[C@H](CS)N)C2=CC=CC=C2
# Method in brief: as §1
# [18] = compound: COc1cc(Nc2ncc3c(n2)-c2ccc(Cl)cc2C(c2c(F)cccc2OC)=NC3)ccc1C(=O)O [alisertib]
# Method in brief: as §1
# [19] = compound: COc1cc2nc(-c3cc(F)ccc3O)nc(N[C@@H]3CNC[C@H]3C(C)(C)O)c2cc1OC
# Method in brief: as §1
# [20] = compound: COc1cc2ncnc(Nc3ccc(F)c(Cl)c3)c2cc1OCCCN1CCOCC1 [gefitinib]
# Method in brief: as §1
# Sequence of UniProt P50053 (P50053 whole entry, looked up): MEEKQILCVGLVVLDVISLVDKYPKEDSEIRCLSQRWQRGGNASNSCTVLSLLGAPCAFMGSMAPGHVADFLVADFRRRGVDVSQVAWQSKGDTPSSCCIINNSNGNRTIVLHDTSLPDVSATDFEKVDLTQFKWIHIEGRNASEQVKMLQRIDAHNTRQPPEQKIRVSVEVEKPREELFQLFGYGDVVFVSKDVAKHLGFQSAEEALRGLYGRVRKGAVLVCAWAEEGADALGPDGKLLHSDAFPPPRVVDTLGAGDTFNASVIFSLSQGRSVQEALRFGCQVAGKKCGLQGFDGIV
# Sequence of UniProt P82970 (P82970 whole entry, looked up): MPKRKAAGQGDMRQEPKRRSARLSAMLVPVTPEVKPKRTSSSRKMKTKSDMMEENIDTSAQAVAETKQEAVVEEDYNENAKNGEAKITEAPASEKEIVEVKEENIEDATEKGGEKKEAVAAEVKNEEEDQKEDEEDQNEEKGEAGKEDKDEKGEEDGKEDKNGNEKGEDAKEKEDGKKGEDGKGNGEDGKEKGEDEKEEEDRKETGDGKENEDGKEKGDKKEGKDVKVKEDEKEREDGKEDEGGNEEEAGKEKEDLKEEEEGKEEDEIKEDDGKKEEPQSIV
# Sequence of UniProt O15357 (O15357 whole entry, looked up): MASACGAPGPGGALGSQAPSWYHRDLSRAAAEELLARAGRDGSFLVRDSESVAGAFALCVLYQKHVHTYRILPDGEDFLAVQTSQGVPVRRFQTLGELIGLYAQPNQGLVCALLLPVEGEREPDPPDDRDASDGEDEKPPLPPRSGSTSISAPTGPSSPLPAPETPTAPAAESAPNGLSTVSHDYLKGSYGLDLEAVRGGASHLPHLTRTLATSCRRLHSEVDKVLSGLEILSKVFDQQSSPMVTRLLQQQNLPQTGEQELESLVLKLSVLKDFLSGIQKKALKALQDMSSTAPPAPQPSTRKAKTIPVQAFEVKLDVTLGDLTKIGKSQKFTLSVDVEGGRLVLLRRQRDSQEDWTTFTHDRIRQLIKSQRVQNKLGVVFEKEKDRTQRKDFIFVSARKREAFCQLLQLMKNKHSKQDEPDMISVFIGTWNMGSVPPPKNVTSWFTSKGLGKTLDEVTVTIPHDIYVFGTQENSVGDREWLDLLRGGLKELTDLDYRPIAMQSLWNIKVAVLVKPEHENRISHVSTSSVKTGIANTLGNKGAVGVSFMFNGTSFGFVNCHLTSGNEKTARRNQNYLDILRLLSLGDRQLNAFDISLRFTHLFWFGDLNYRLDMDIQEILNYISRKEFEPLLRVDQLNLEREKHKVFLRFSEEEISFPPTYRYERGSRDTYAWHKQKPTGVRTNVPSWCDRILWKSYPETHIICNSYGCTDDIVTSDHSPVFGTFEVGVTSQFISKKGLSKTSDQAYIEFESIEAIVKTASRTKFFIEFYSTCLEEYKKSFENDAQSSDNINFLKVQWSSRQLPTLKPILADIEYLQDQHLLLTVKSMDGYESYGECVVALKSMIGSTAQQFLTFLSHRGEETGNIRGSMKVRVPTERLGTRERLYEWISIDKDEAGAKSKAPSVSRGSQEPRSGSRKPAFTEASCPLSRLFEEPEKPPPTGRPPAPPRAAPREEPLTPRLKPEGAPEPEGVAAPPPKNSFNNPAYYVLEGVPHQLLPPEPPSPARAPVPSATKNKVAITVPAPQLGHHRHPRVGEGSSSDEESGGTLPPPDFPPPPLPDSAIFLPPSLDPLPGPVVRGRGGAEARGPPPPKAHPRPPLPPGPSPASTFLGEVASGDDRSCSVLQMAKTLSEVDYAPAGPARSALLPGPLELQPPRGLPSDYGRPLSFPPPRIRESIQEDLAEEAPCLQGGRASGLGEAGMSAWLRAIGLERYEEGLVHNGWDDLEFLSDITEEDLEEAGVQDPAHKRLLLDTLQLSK
# Sequence of UniProt Q8WVV9 (Q8WVV9 whole entry, looked up): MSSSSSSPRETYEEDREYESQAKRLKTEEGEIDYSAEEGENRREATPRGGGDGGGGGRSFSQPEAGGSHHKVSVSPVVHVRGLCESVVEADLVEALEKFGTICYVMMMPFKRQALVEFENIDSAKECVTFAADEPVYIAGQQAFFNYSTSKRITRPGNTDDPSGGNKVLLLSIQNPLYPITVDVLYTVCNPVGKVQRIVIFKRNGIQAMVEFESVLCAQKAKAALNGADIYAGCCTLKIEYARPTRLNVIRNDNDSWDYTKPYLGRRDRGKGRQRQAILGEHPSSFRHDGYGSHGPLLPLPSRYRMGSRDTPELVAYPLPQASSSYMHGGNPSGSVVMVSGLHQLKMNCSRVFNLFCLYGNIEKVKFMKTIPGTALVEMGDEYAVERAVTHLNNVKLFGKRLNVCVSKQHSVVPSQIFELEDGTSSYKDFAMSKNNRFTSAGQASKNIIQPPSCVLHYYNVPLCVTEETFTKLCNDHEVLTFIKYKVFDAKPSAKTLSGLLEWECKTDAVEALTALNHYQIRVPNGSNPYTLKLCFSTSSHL
# Sequence of UniProt Q9H4A6 (Q9H4A6 whole entry, looked up): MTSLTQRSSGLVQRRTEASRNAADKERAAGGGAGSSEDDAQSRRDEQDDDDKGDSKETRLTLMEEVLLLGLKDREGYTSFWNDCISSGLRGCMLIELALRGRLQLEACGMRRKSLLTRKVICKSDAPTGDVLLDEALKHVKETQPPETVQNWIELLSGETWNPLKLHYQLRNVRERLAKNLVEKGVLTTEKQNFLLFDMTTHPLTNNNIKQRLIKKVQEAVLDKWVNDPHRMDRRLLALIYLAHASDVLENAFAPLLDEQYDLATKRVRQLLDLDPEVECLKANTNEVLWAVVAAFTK
# Sequence of UniProt Q6DN03 (Q6DN03 whole entry, looked up): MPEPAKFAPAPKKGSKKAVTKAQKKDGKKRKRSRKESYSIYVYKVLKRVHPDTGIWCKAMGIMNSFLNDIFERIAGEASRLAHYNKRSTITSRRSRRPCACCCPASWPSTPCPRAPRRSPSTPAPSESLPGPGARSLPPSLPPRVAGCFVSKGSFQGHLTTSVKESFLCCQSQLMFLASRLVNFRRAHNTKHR
# Sequence of UniProt P49448 (P49448 whole entry, looked up): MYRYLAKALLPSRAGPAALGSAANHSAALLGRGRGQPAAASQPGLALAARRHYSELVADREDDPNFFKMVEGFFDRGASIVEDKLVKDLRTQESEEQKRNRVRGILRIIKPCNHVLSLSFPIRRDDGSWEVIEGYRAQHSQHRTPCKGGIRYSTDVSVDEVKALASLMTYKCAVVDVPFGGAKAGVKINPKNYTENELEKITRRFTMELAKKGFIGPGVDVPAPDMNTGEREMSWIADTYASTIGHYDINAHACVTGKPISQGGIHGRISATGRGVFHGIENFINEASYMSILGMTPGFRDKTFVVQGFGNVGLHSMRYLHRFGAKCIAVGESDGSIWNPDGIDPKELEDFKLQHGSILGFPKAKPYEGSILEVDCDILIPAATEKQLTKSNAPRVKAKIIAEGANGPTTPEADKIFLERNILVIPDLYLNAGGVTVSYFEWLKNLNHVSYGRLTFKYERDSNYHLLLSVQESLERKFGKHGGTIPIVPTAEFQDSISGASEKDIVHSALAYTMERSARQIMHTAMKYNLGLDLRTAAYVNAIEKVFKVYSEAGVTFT
# Sequence of UniProt Q14145 (Q14145 whole entry, looked up): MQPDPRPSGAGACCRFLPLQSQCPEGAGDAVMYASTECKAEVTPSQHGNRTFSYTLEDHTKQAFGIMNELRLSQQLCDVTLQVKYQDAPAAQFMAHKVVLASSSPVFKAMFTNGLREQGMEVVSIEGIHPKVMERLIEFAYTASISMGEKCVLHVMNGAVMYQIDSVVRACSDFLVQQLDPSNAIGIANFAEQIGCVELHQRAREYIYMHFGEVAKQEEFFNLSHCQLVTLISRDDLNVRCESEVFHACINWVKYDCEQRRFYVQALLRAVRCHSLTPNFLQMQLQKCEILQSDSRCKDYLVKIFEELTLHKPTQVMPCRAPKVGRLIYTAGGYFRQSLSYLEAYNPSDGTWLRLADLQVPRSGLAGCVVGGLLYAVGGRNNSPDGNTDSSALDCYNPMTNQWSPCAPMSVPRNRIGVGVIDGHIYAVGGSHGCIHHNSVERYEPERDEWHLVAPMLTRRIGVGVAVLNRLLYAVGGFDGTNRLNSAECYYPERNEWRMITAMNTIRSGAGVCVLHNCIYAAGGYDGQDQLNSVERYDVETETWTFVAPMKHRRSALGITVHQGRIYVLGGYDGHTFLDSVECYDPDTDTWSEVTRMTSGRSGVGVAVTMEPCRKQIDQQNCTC
# Sequence of UniProt O14979 (O14979 whole entry, looked up): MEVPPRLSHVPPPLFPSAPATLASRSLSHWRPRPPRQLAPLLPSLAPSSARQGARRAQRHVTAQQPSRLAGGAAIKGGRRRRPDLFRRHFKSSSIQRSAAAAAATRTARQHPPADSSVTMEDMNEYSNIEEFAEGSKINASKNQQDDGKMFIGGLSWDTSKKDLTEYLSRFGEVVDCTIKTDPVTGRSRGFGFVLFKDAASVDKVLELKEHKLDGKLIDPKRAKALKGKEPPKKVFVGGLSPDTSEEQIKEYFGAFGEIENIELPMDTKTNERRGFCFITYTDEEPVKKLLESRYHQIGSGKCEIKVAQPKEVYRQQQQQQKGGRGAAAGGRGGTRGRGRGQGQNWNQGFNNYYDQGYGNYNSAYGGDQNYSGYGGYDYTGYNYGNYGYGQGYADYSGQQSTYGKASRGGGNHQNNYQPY
# Sequence of UniProt P35914 (P35914 whole entry, looked up): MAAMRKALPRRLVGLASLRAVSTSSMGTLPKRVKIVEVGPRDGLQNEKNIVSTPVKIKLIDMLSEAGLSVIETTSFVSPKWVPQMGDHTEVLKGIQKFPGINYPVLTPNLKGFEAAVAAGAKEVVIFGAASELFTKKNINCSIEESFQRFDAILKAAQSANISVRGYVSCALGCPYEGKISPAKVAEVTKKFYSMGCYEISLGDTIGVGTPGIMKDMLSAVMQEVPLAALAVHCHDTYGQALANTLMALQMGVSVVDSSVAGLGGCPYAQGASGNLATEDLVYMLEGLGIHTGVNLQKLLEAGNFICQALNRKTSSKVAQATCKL
Target,log2 fold change [1],log2 fold change [2],log2 fold change [3],log2 fold change [4],log2 fold change [5],log2 fold change [6],log2 fold change [7],log2 fold change [8],log2 fold change [9],log2 fold change [10],log2 fold change [11],log2 fold change [12],log2 fold change [13],log2 fold change [14],log2 fold change [15],log2 fold change [16],log2 fold change [17],log2 fold change [18],log2 fold change [19],log2 fold change [20]
KEAP1 (UniProt Q14145),0.014,0,0.01,-0.008,-0.001,-0.016,-0.017,0.044,-0.018,0.033,-0.024,-0.019,-0.008,0.014,0.017,0.043,-0.094,0.012,0.013,0.018
GLUD2 (UniProt P49448),0.177,-0.042,-0.069,0.02,-0.145,-0.031,-0.024,0.046,0.007,-0.039,-0.029,0.12,0.053,0.061,0.02,0.066,0.115,-0.06,-0.021,0.036
INPPL1 (UniProt O15357),0.023,0.01,0.028,-0.02,-0.047,0.095,-0.017,-0.06,0.005,0.019,-0.001,-0.177,0.039,0,-0.001,0.009,0.037,0.036,-0.013,0.01
HARS (UniProt P12081),-0.024,-0.02,-0.031,-0.049,-0.006,0.012,0.023,-0.01,-0.021,0.009,0,0.001,-0.02,-0.02,-0.054,-0.03,0.254 (active),0.003,0.015,0.007
KHDRBS1 (UniProt Q07666),-0.025,0.004,0.034,-0.024,-0.024,-0.002,0.083,-0.048,-0.004,-0.008,0.039,-0.045,0.017,-0.006,0.007,0.019,-0.139,-0.025,0.011,-0.01
HNRNPDL (UniProt O14979),-0.039,0.026,-0.03,0.008,-0.002,0.003,0.043,0.018,-0.036,-0.098,0.01,-0.017,0.018,-0.006,-0.002,-0.028,-0.017,0.04,-0.005,-0.029
GMIP (UniProt Q9P107),0.041,0.048,-0.024,-0.01,0,-0.005,-0.027,-0.004,0.007,0.034,-0.078,-0.139,0.088,0.033,-0.01,0.061,0.031,-0.014,-0.078,0.11
GOLPH3 (UniProt Q9H4A6),-0.007,0.015,0.036,-0.016,-0.041,0.018,-0.029,-0.103,0.021,-0.053,0.001,-0.123,0.075,0.015,-0.1,0.051,-0.6 (active),-0.018,-0.024,-0.011
KHK isoform 2 (UniProt P50053),-0.021,0,0.052,-0.053,0.017,0.076,0.404 (active),-0.072,0.067,0.013,0.058,-0.001,-0.057,-0.038,-0.068,0.03,-0.02,0.008,0.083,-0.038
HMGN5 (UniProt P82970),-0.007,-0.011,-0.044,0.016,0.013,-0.044,0.3 (active),-0.164,-0.027,-0.029,0.04,0.045,-0.029,0.051,0.018,-0.029,-0.023,-0.036,0.006,-0.028
HMGCL (UniProt P35914),-0.017,0.01,0.027,0.037,0.014,0.037,0.05,-0.02,-0.013,-0.01,0.013,-0.012,-0.015,0.059,0.055,0.032,-0.102,-0.031,-0.016,-0.021
HIST2H2BC (UniProt Q6DN03),-0.261,0.026,-0.029,-0.05,0.013,0.033,0.291 (active),-0.024,0,-0.01,0.024,0.004,0.019,-0.148,-0.003,0.092,0.143,0.005,0.008,-0.12
GPR108 (UniProt Q9NPR9),0.001,-0.059,-0.03,0.01,0.03,0.031,0.057,0.01,0.092,0.019,-0.068,-0.034,0.075,0,0.014,0.11,-0.066,0.001,0.047,0.002
HERC2 (UniProt O95714),0.034,0.004,0.038,-0.038,-0.01,0.039,0.032,-0.021,0.037,0.047,-0.075,-0.316 (active),-0.109,-0.085,-0.077,0.027,0.111,-0.007,0.005,0.004
HNRNPLL (UniProt Q8WVV9),0.004,0.046,0.018,0.008,-0.027,-0.004,-0.006,-0.013,-0.001,0.034,0.015,-0.164,0.021,0.035,-0.016,0.082,-0.07,-0.016,0.011,-0.052
